DT40 TDP1 CPT: DT40-hTDP1 cell growth loss with CPT | Potency, µM (titrated, usually from 46.2 µM), for the others: top-dose activity change, negative = growth inhibition, actives largely listed as inhibitors | chicken DT40 Tdp1-/-;hTDP1 cells + 20 nM CPT, ATP luminescence, 48 h | hit rate 12% among 420,000; further: potency means the concentration at half of the fitted maximal effect; nearly all actives have a fitted effect of over 55% in size
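Chicken DT40 Tdp1-/- cells stably complemented with human TDP1 were seeded at 400 cells/well in medium containing 20 nM camptothecin, exposed to pin-transferred compounds, and grown at 37 °C for at least 48 hr. Viability was read as ATP luminescence.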
HT1080-NT tox: kills 2HG-producing HT-1080-NT fibrosarcoma cells; AID 686970; HT-1080-NT fibrosarcoma viability, CellTiter-Glo ATP luminescence, 48 h; hit rate 1.6% among 360,000; Potency, µM (titrated, usually from 46.1 µM), inactives show at the highest dose activity, negative = less viability, usual class: cytotoxic;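 further: NT is the 2HG producing partner of a matched IDH1 knockdown line; potency means the concentration at half of the fitted maximal effect; 0% = DMSO-treated cells and -100% = media-only wells without cells; nearly all actives have a fitted effect of over 55% in size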
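Toxicity toward the 2HG-producing NT line was scored as %Activity, normalised to DMSO and no-cell wells, from CellTiter-Glo luminescence after 48 hours' treatment.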
IL1B secr inh: inflammasome signaling inhibition, IL-1 beta readout | THP-1 LPS/ATP IL-1B secretion, AlphaLISA, 16 h; active compounds read low | activity change, % at 57.5 µM | AID 743279 | hit rate 4.7% among 360,000; in the data active means activity change below about -50%; inconclusive means mostly about -30% to -49%
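Secreted IL-1B measured by AlphaLISA bead assay after 16 h compound exposure of THP-1 cells; compounds (final up to 57.5 uM) added 1 h before LPS (250 ng/mL) and ATP (1.25 mM) stimulation; lower signal means less secretion.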
HT1080 IDH1KD tx: toxicity to HT-1080 IDH1 knockdown cells (counter line). HT-1080 IDH1 knockdown viability, ATP luminescence, 48 h. Potency, µM (titrated, usually from 46.1 µM), for inactives: at the highest dose activity, negative = toxicity, usual class: cytotoxic. hit rate 2% among 360,000;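 further: potency means the concentration at half of the fitted maximal effect; 0% = DMSO wells and -100% = cell-free medium wells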
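Knockdown cells (IDH1KD HT-1080) received compounds 2 h after plating at 750 cells/well and were kept 48 h at 37 °C in 5% FBS RPMI. A CellTiter-Glo luminescence read gave % activity for curve fitting.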
TDP1 cell noCPT: qHTS for Inhibitors of human tyrosyl-DNA phosphodiesterase 1 (TDP1): qHTS in cells in absence of CPT; DT40 Tdp1-/- hTDP1 cells, no CPT, ATP luminescence, 48 h; Potency, µM (series often up to 46.2 µM), for the others: at the top dose activity change, negative = growth inhibition, hits mostly inhibitors; hit rate 15% among 420,000; further: potency means the concentration at half of the fitted maximal effect; nearly all actives have a fitted effect of over 55% in size
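A cellular qHTS used chicken DT40 cells lacking endogenous Tdp1 but carrying stably transfected human TDP1. Compounds were applied without camptothecin, and cell growth kinetics were judged by ATP-dependent luminescence after ≥48 hr.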
Numbers without * were called inactive; u = inconclusive; x = no result shown. Hits are enriched below; roughly 19% of the tested compounds scored in any of these assays. Unless noted, the call rests on the fitted dose curve; in most records, active means well fitted curve in the direction sought with a large enough effect; inconclusive means small, poorly fitted or top-dose-only effect, or another doubt; inactive means no such curve, though single readings can be large; an effect the other way counts as inactive or inconclusive. Unless noted, on the % scale 0 is the no-effect control and ±100 the full control effect.

SMILES	DT40 TDP1 CPT	HT1080-NT tox	IL1B secr inh	HT1080 IDH1KD tx	TDP1 cell noCPT
O=C(NCCc1c[nH]c2ccccc12)C(=O)NCC(c1cccnc1)N1CCN(c2ccccc2)CC1 (stereo unspecified)	18µM*	-23%	32	-23%	16µM*
CCOC(=O)c1oc2c(CN3CCN(C)CC3)c(O)c(CC)cc2c(=O)c1-c1nc2ccccc2s1	0%	-3%	34	-13%	3%
Cc1ccc(C)c(N(C(=O)c2snc(C(N)=O)c2N)C(C(=O)NCC2CCCO2)c2cccs2)c1 (stereo unspecified)	7.3µM*	-11%	28	1%	8.2µM*
CCOC(=O)c1ccccc1NC(=O)COC(=O)C1CCN(S(=O)(=O)c2ccccc2C(=O)OC)CC1	-11%	-3%	8	-1%	-19%
COc1ccc(-c2csc(NC(=O)c3c(OC)cccc3OC)n2)cc1	-30%	4%	-18	0%	u
CC(C)CNc1ncnc2c1ncn2[C@H]1CN(Cc2ccc(Cl)cc2)C[C@@H](CO)O1	u	-19%	-10	-8%	u
N#CC1C(=O)c2ccccc2C1c1ccccc1 (stereo unspecified)	u	u	-104*	12µM*	u
CCNC(=O)C1(C)CCN(Cc2noc(-c3c(C)noc3C)n2)C1 (stereo unspecified)	-5%	29%	19	4%	-13%
O=C(N/N=C/c1cccs1)/C(=C/c1ccccc1)NC(=O)c1ccccc1	1%	0%	0	3%	-2%
C[C@@H]1CCC(=O)N(CC[C@H](Sc2ccccc2)c2ccccc2)CC1	13µM*	-1%	0	-5%	13µM*
CCn1cc(C(=O)OCC(=O)NCc2ccccc2Cl)c(=O)c2ccc(C)nc21	u	-23%	-21	-3%	u
Cc1ccc(-c2[nH]ncc2C(=O)c2cccc(F)c2)c(O)c1	u	-14%	-7	-10%	15µM*
CN(CC(=O)Nc1ccccc1Br)C(=O)c1ccccc1OCc1ccccc1Cl	u	u	-82*	u	18µM*
Cn1nc(C(C)(C)C)cc1C(=O)N1CCCCC1c1cc(C(=O)NCc2ccc(F)cc2)no1 (stereo unspecified)	21µM*	-24%	-17	u	13µM*
CC1C(=O)C(C)C(c2ccc(Br)cc2)NC1c1ccc(Br)cc1 (stereo unspecified)	u	0%	-12	-11%	u
Cc1ccc(S(=O)(=O)/N=C(/Nc2c(C)cccc2C)c2ccccc2)cc1	-69%	3%	-6	2%	1.6µM*
Cc1ccc(-c2nn3c(=O)cc(CN4CCN(C(=O)/C=C/c5ccccc5)CC4)nc3s2)cc1	-12%	x	x	x	-15%
Cc1ccccc1C(=O)Oc1c(Sc2ccccc2)c(C)nn1C(C)(C)C	u	x	x	x	15µM*
Cc1c(C)c(C)c(S(=O)(=O)NCCC(=O)N2CCN(Cc3ccc(C#N)cc3)CC2)c(C)c1C	16µM*	-9%	8	-9%	8.2µM*
COc1ccc(C(=O)CC(=O)C(=O)Nc2ccccc2OC)cc1	u	-3%	33	9%	u
COc1ccc2c(c1)CC[C@@H]1[C@@H]2CC[C@]2(C)[C@@H](C(C)=O)C[C@@H]12	u	-2%	13	2%	u
CCOc1ccc(N=C2NC(=O)SC2CC(=O)OC)cc1 (stereo unspecified)	-3%	5%	29	4%	-10%
Cc1ccc(Nc2sc(C(=O)c3ccc(F)cc3)c(N)c2S(=O)(=O)c2ccc(C)cc2)cc1	18µM*	x	x	x	u
CCOC(=O)c1[nH]c2c(c1-c1ccc(OC)cc1)C(=O)CC(c1ccc(OC)c(OC)c1)C2 (stereo unspecified)	u	-25%	x	-30%	u
Cc1cc(C=Nc2ccc(/C=C/c3ccnc4ccccc34)cc2)ccc1N(C)C	16µM*	x	x	x	18µM*
SMILES	DT40 TDP1 CPT	HT1080-NT tox	IL1B secr inh	HT1080 IDH1KD tx	TDP1 cell noCPT
C#CCOCCOCCOCCNc1nc(N2CCN(C(=O)C([C@@H](C)CC)n3cc(C(N)Cc4ccc(O)cc4)nn3)CC2)nc(N2CCN(C(=O)[C@H](CCC(=O)O)n3cc(C(N)CO)nn3)CC2)n1 (stereo partly specified)	11%	5%	-4	7%	8%
Cc1cc2nc(-c3ccc(F)cc3)c(CC3CCCCC3)n2c(C)c1Br	u	-19%	36	-22%	21µM*
Cc1ccccc1OCC(=O)N/N=C/c1ccc(Sc2nc3ccccc3s2)o1	u	-18%	-24	u	16µM*
CC(C)(C)c1ccccc1NC(=O)Nc1nc(C(N)c2ccccc2)cs1 (stereo unspecified)	u	u	-16	u	u
COc1ccc([C@H]2CC(=O)C=C(c3ccc(Br)c4ccccc34)C2)cc1	-4%	-6%	-5	0%	-2%
O=C(NCc1ccccn1)Nc1cccc(Cl)c1Cl	0%	1%	u	6%	14%
Cc1cc(NC(=O)CSc2ncnc3c2cnn3-c2cccc(Cl)c2)no1	-2%	4%	2	14%	u
COc1cccc(N2CN(CCc3ccccc3)CNC2=S)c1	6%	12%	x	14%	u
CCCn1c(N)c(C(=O)CSc2nc3ncc(Cl)cc3[nH]2)c(=O)[nH]c1=O	-17%	-3%	-8	3%	11%
CCCNC(=O)N1N=C(c2ccc(N)cc2)c2cc3c(cc2[C@H]1C)OCO3	10%	x	x	x	-17%
O=C(Nc1ccccc1C(=O)Nc1ccc(Br)cn1)c1cccc([N+](=O)[O-])c1	u	8%	-6	11%	u
CCCn1c(CN2CCN(C(=O)OCC)CC2)nc2cc(NC(=O)C(C)C)ccc21	21µM*	-26%	0	u	12µM*
Cc1cn([C@H]2C[C@H](O)[C@@H](CNCc3cccc(OC4CCCC4)c3)O2)c(=O)[nH]c1=O	-3%	-3%	10	0%	-3%
CCC/C=N/NC(=O)c1[nH]c2c([N+](=O)[O-])cccc2c1C	u	u	68	u	u
COc1ccc(NC(=O)Nc2ccc3c(c2)C(=O)N([C@H](C)CO)C[C@H](C)[C@@H](CN(C)C(=O)NC(C)C)O3)cc1	3%	-21%	21	4%	-15%
CCOC(=O)c1c(C)c(C(=O)N2CCc3ccccc3C2)c(C)n1CC	u	u	17	u	26µM*
O=C1c2ccccc2NC(c2cccc([N+](=O)[O-])c2)N1CCc1ccccc1 (stereo unspecified)	-22%	-19%	-83*	-12%	u
CCCCNC(=O)COC(=O)c1cc(C)oc1C	-6%	15%	-3	18%	-14%
CC(C)=CCn1c2ccc(NC(=O)Nc3cccnc3)cc2c(=O)n1C	-30%	u	17	10%	u
COc1ccc(/C=N/NC(=O)c2nc(-c3ccccc3)n(-c3ccccc3)n2)cc1OC	u	-1%	-12	6%	u
O=C(COC(=O)c1ccc(O)cc1)Nc1ccc(OC(F)F)cc1	u	-1%	36	10%	16µM*
